Source: PubChem BioAssay AID602379 (National Center for Advancing Translational Sciences (NCATS), 2012)

target: Pyruvate kinase PKLR (Homo sapiens) (UniProt P30613); test: qHTS for Activators of Human Muscle Isoform Pyruvate Kinase: Extended Characterization against Liver Pyruvate Kinase; settings: purified hPK-L, ATP via Kinase-Glo luminescence, 1 h; series mostly up to 57.3 µM; activity change, positive = activation: at the top concentration
Description: Human pyruvate kinase liver (hPK-L) enzyme was supplied as a highly purified (>95% pure) preparation from Harvard Medical School and assayed for its ability to generate ATP from ADP using phosphoenolpyruvate (PEP) as a substrate. ATP generation was detected in a coupled reaction by luciferase-mediated luminescence, an ATP-dependent process. Pyruvate kinase substrates, PEP and ADP, were present in the assay at Km and approximately 10-fold below Km respectively. The enzyme was assayed at an intermediate level of activity to screen for both inhibitors and activators. NIH Chemical Genomics Center [NCGC] NIH Molecular Libraries Probe Centers Network [MLPCN] MLPCN Grant: MH085679 Assay Submitter (PI): Matthew G. Vander Heiden, Harvard Medical School
Three uL of substrate mix (at r.t.) in assay buffer (50 mM Imidazole pH7.2, 50 mM KCl, 7 mM MgCl2, 0.01% Tween 20, 0.05% BSA) was dispensed into white solid bottom 1,536 well microtiter plates so that the final concentrations of substrates in the assay were 0.1 mM ADP and 0.5 mM PEP. 23 nL of compound were delivered by a pin tool and 1 uL of enzyme mix (final concentration of 0.1 nM) in assay buffer (4 degree Celsius) was added. Plates were incubated at room temperature for 1 hour. Two uL of detection mix (Kinase-Glo, Promega; at 4 degree Celsius protected from light) was added and luminescence read by a ViewLux (Perkin Elmer) at 1 second exposure/plate. Data were normalized to the uninhibited (row 31). Additionally, a no enzyme and 5-fold enzyme control was dispensed in row 32, split equally between the two conditions.

Pyruvate kinase PKLR (Homo sapiens), sequence (P30613 whole entry, looked up, canonical isoform): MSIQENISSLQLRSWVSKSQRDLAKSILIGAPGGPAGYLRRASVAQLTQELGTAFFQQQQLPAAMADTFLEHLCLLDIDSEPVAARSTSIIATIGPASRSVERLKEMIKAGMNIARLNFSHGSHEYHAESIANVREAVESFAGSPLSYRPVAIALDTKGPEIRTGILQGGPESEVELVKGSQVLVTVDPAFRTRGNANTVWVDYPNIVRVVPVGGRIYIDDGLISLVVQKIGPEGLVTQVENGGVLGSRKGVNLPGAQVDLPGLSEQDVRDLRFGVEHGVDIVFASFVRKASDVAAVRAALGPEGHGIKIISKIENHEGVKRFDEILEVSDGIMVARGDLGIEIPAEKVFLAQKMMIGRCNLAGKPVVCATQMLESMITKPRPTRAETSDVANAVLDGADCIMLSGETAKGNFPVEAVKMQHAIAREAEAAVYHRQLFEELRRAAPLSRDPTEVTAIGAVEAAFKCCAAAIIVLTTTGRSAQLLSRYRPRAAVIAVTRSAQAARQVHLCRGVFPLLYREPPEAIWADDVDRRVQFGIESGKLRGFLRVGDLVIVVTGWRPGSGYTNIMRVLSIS

Activity change, positive = activation, inactive:
COc1cccc(Cn2ncc3c4sc(S(C)=O)cc4n(C)c3c2=O)c1 (stereo not given) 5.38%
Cc1cc2c(s1)c1cnn(Cc3cc(F)c(F)cc3F)c(=O)c1n2C 5.78%
Cc1cc2c(s1)c1cnn(Cc3ccc(F)cc3F)c(=O)c1n2C 5.82%
Cc1cc2c(s1)c1cnn(Cc3c(Cl)ccc(C)c3F)c(=O)c1n2C 13.2%
Cc1cc2c(s1)c1cnn(Cc3cc(F)ccc3F)c(=O)c1n2C 5.89%
